In all, about 330,000 compounds went through this assay and fewer than 10 were called active. The call rests on the fitted dose curve; in most records, active means well fitted activation curve with a large enough effect; inconclusive means small, poorly fitted or top-dose-only effect, or another doubt; inactive means no such curve, though single readings can be large or run the other way. The list is a sample of the results.
Test: Activators of T cell receptors: qHTS campaign; further: % of control where 0% means no effect
Settings: primary human leukocytes, anti-CD3, IL-2 HTRF, 48 h; series mostly up to 9.22 µM; activation of IL-2 secretion: at the top concentration
Description: Normally activation of naive T cells requires two signals. 1. A signal through the T cell receptor (TCR) which provides antigen specificity to the response. 2. Signals through co-stimulatory molecules, which are necessary for proliferation, survival and cytokine production. In the absence of co-stimulatory signals T cells are not effectively activated, and may even be rendered anergic or unresponsive to subsequent signaling. This lack of costimulation has been shown in multiple model systems to be a major factor in the limited strength and effectiveness of anti-tumor T cell responses. The goal of this project is to identify small molecule compounds that will stimulate T cell activation in the presence of TCR signaling but in the absence of co-stimulatory signals, thereby allowing activation of naive T cells in the absence of co-stimulation. Identification of such compounds would have clear experimental and clinical applications in instances where desirable antigen-specific immune responses are not generated due to a lack of co-stimulation, for example in the generation of anti-tumor responses. In collaboration between the National Cancer Institute and NIH Chemical Genomics Center, a high-throughput amenable screen was developed to discover small molecules that co-stimulate and activate human T cell receptors. The screen will be carried out using a novel homogeneous time resolved fluorescence energy transfer (HTRF) assay to measure production of the cytokine IL-2 by activated T cells and will be tested against the NIH Molecular Libraries Small Molecule Repository (MLSMR). NIH Chemical Genomics Center [NCGC] NIH Molecular Libraries Probe Centers Network [MLPCN] MLPCN Grant: MH090820-01 Assay Submitter (PI): Richard Hodes, National Cancer Institute, NIH
Primary human leukocytes are incubated with a-CD3 beads and compounds for 48 hr. The amount of secreted IL-2 is then assayed with a HTRF IL-2 kit. The presence of IL-2 cytokine captures the detection reagents and brings the a-IL-2-K and a-IL-2-d2 into close proximity. Upon excitation with 320nm light, the europium cryptate is capable of transferring energy to acceptor molecules within close proximity, resulting in acceptor molecule emission at 665nm.

Row | Compound | activation of IL-2 secretion
1 | C#CCOCCOCCOCCNc1nc(N2CCN(C(=O)Cn3cc(CCO)nn3)CC2)nc(N2CCN(C(=O)[C@H](CCCCN)n3cc(CCCC)nn3)CC2)n1 | -0.341% (inactive)
2 | C[C@]12CCC(=O)C=C1C=CC1C2CC[C@@]2(C)C1CC[C@@]21CCC(=O)O1 (some centres not stated) | -6.09% (inactive)
3 | CC(=O)Nc1ccc(C(=O)Nc2cc(S(=O)(=O)N3CCOCC3)ccc2N2CCOCC2)cc1 | 5.5% (inactive)
4 | C=CC(=O)Nc1ccc(Nc2ccnc(Nc3ccc(N4CCN(C)CC4)cc3)n2)cc1 | 7.98% (inactive)
5 | Cc1ccc(C)c(S(=O)(=O)N(C)c2ccc(OC(=O)C3CCN(C(=O)c4ccc(F)cc4)CC3)cc2)c1 | 3.39% (inactive)
6 | Cc1c(NS(=O)(=O)c2cccc(C(=O)Nc3ccc(SC(F)F)cc3)c2)c(=O)n(-c2ccccc2)n1C | -2.41% (inactive)
7 | C[C@@H]1ON(C)[C@H]2C[C@H]3c4cc(N5CCN(C)CC5)ccc4CCN3C(=O)[C@@H]12 | 6.04% (inactive)
8 | Cc1onc(-c2c(F)cccc2Cl)c1C(=O)Nc1cccc(S(=O)(=O)N2CCCCC2)c1 | 5.63% (inactive)
9 | O=C(CC1Sc2ccccc2NC1=O)NNc1ccc(Cl)c(Cl)c1 (configuration not stated) | -9.29% (inactive)
10 | CCC(=O)N1CCc2cc(Br)c(S(=O)(=O)NCCN3CCCCC3CC)cc21 (configuration not stated) | -2.39% (inactive)
11 | CC(C)Cn1cnc2c(SCc3ccc(Cl)cc3)nc(N)nc21 | 0.446% (inactive)
12 | O=C1NCC(c2ccccc2)(c2ccccc2)C(=O)N1 | -1.83% (inactive)
13 | COC[C@@H]1NS(=O)(=O)c2ccc(Br)cc2O[C@H]1c1ccccc1 | 6.54% (inactive)
14 | CN1CCC(N(C)C(=O)c2ccc(Cl)c(S(=O)(=O)Nc3ccc(Cl)cc3)c2)CC1 | 1.82% (inactive)
15 | Cc1cc2c(cc1C)NC1(C[C@H]3CCC(=O)N4CC[C@@H](C1)[C@@H]34)C(=NC(C)(C)CC(C)(C)C)N2 (some centres not stated) | -11.4% (inactive)
16 | CN(C(=O)c1cccc(NC(=O)Cc2ccc(NC(=O)C3CCCN(C(=O)C4CC4)C3)cc2)c1)C1CC1 (configuration not stated) | -3.14% (inactive)
17 | O=C1/C(=C\c2ccc(O)cc2)CCC1CNc1ccc(Cl)cc1 (configuration not stated) | -0.0826% (inactive)
18 | O=C1C2C3C=CC(C3)C2C(=O)N1c1ncc([N+](=O)[O-])s1 (configuration not stated) | 0.761% (inactive)
19 | NNc1cccc(C=Cc2ccccc2)cc1=O | -0.278% (inactive)
20 | COc1ccc(-c2nnc(-c3ccc4ccccc4c3)o2)cc1 | -0.347% (inactive)
21 | Cc1nc(N)sc1-c1ccccc1 | 6.41% (inactive)
22 | NC(=O)C1(Nc2ccc(-c3ccccc3)cc2)CCCC1 | -6.79% (inactive)
23 | CCN(CC)CCCN1C(=O)C(=O)/C(=C(/O)c2c(C)nc3ccccn23)C1c1ccc(C)o1 (configuration not stated) | -1.01% (inactive)
24 | O=C1OC(Oc2ccc(Br)cc2)(c2ccccc2)c2ccccc21 (configuration not stated) | 10.2% (inactive)
25 | CN(C)C(=S)N=c1ssc(=S)n1Cc1ccco1 | 3.1% (inactive)
26 | CN(C(=O)c1cccc(NC(=O)Cc2cccc(NC(=O)C3CCCN(C(=O)C4CC4)C3)c2)c1)C1CCC1 (configuration not stated) | 0.256% (inactive)

Row | Compound | activation of IL-2 secretion
27 | O=C(NNC(=O)c1ccccc1O)c1ccccc1O | -2.99% (inactive)
28 | O=C1CC(c2ccccc2)C(=O)N2C(=O)CC(c3ccccc3)C(=O)N12 (configuration not stated) | -4.84% (inactive)
29 | Nc1ccc2c(c1)C(=Cc1cccnc1)c1ccccc1-2 | -2.17% (inactive)
30 | CC(=O)c1ccc(NC(=O)C(C)OC(=O)c2ccc(NS(=O)(=O)c3ccc4[nH]c(=O)[nH]c4c3)cc2)cc1 (configuration not stated) | 2.02% (inactive)
31 | CCOc1ccccc1NC(=S)C(=C([O-])c1ccc2c(c1)OCCO2)[n+]1ccc(CC)cc1 | -5.5% (inactive)
32 | O=C1C(Cl)=C(Oc2ccccc2)C(=O)c2ccccc21 | -2.03% (inactive)
33 | CSc1ncnc2c1ncn2CC(=O)C1CCC2C3CCC4=CC(=O)CCC4(C)C3CCC12C (configuration not stated) | 1% (inactive)
34 | O=S(=O)(O)c1cc2onnc2c2ccccc12 | 0.823% (inactive)
35 | CCOC(=O)c1ccc2[nH]c(C)c(CN3CCN(C)CC3)c(=O)c2c1 | 2.26% (inactive)
36 | COC1=CC(=O)OC(c2ccc(OC)cc2)C1 (configuration not stated) | -4.88% (inactive)
37 | CCOC(=O)c1ccccc1OC(=O)Oc1ccccc1C(=O)OCC | 12.8% (inactive)
38 | COc1ccc(CCN2CC(C(=O)OCC(=O)NCc3ccccc3Cl)CC2=O)cc1OC (configuration not stated) | 10.2% (inactive)
39 | O=C(CNC(=O)c1cc(S(=O)(=O)N2CCOCC2)ccc1N1CCCC1)Nc1ccc(F)c(F)c1 | 2.72% (inactive)
40 | COc1cc2[nH]c(O)c(C=O)c2cc1OC | 1.43% (inactive)
41 | Cc1ccc(Nc2c(O)nc[nH]c2=O)cc1C | -0.131% (inactive)
42 | NC(=O)C1(Nc2ccc([N+](=O)[O-])cc2)CCCC1 | -2.68% (inactive)
43 | O=C1COc2c1ccc(O)c2O | -2.28% (inactive)
44 | O=C(Cc1ccc(Cl)cc1)c1ccccc1 | -1.31% (inactive)
45 | c1ccc2c(c1)OC1OC2Oc2ccccc21 | -1% (inactive)
46 | CCc1ccc(C(=O)C(C)OC(=O)CN2C(=O)NC3(CCCC3)C2=O)cc1 (configuration not stated) | 0.426% (inactive)
47 | CCOC(=O)C1CCCN(C(=O)Cn2ncc3c(=O)oc4ccc(C)cc4c32)C1 (configuration not stated) | 3.09% (inactive)
48 | CC(=O)OCC1(O)CC23CCC4c5ccoc5CCC4(C)C2CCC1C3 (configuration not stated) | -4.8% (inactive)
49 | CC(=O)CSc1nc(CCc2ccccc2)c(C#N)c(=O)[nH]1 | -2.27% (inactive)
50 | CCN(CC)CCCC(C)n1c2nc(=O)[nH]c(=O)c-2nc2cc(Cl)ccc21 (configuration not stated) | -2.28% (inactive)
51 | c1ccc(-c2c[nH]c(-c3ccccc3)c2)cc1 | -2.6% (inactive)
52 | O=C(NCC1(N2CCCCC2)CCCCC1)c1cccc(S(=O)(=O)Nc2ccccc2Cl)c1 | -1.93% (inactive)
